# The campaign covered roughly 320,000 compounds. About 2,100 (0.66%) were called active. Another 53% or so got no clear call; they are omitted. Calls follow the shape of the dose curve; as a rule, active = well fitted inhibition curve with a large enough effect in the signal ratio, with a control signal flat (not every such curve was filed as active); inconclusive = small, poorly fitted or top-dose-only effect, or effect the other way, or a change in a side signal; inactive = flat fitted curve, though single readings scatter; the % refers to the signal ratio. Many of the other results were omitted from the sample, so actives are more common in it than they were.
# Experiment: qHTS Assay for Lipid Storage Modulators in Drosophila S3 Cells;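 as to cell number change: cells counted by Cell Tracker Red CMTPX staining in the red channel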
# Conditions: BODIPY lipid droplet fluorescence, 18-24 h, cells fed with added oleic acid; cell number change: measured here: cell count max response; series mostly up to 46.1 µM
# Procedure, shortened: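 Laser-scanning cytometry quantifies lipid droplet accumulation (500–530 nm total intensity; droplet/cell object ratio) in oleic acid-fed (400 uM added) Drosophila S3 cells treated with a concentration series. 20 uM Triacsin C defined 100% inhibition.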
# Potency is read from the fitted curve at half-maximal effect.
Compound,Potency,cell number change
COc1nc(N2CCCC2)nc(-n2nnc(C(C)=O)c2C)n1,inactive,9.7%
CCCCCCCCNC(=O)c1cccnc1SCC(=O)Nc1ccc(OC)cc1OC,20.6 µM (active),-25.3%
Cc1nc2ccc(NS(=O)(=O)c3ccc(F)cc3F)cc2s1,13 µM (active),-1.41%
CCN1CCN(CC(=O)Nc2ccc(N(C)C)cc2)CC1,inactive,14.8%
CCCCOc1ccc(NS(=O)(=O)c2ccc(-n3cnnn3)cc2)cc1,inactive,-4.72%
O=C(CN1CCc2ccccc21)NC(=O)NCc1ccco1,6.51 µM (active),0.297%
O=C(CCN1C(=O)/C(=C/c2ccco2)SC1=S)Nc1ccc(C(=O)O)c(O)c1,inactive,-0.876%
COc1ccc(S(=O)(=O)Nc2cccc(-n3cnnn3)c2)cc1,inactive,-4.25%
CCSc1nc(-c2ccccc2)nc(C(Cl)Cl)n1,5.17 µM (active),-6.95%
Cc1nc2c(-c3ccccc3)cnn2c(N2CCOCC2)c1C,2.91 µM (active),-16.7%
Cc1ccccc1OCCCCCNCCO,inactive,2.5%
COC(=O)[C@@]1(Cc2ccc(OC)cc2)[C@H]2c3cc(C(=O)N4CCCC4)n(CCSCCO)c3C[C@H]2CN1C(=O)c1ccccc1,inactive,0.624%
CSc1nc(SCC(=O)O)c2c3c(sc2n1)COC(C)(C)C3,inactive,9.24%
Clc1ccc(N2CCN(Cc3ccco3)CC2)cc1,inactive,9.59%
Cc1ccc(S(=O)(=O)N2CCCCC2CCNC(=O)C(=O)NCc2ccccc2C)cc1 (stereo not given),9.2 µM (active),–
CCOC(=O)COc1ccc(S(=O)(=O)Nc2ccc(C)cc2)cc1,inactive,11.3%
Cc1cccc(C)c1NC(=S)N(CCN(C)C)Cc1cccs1,inactive,-10.3%
N#CC1(NC(=O)COc2ccccc2[N+](=O)[O-])CCCCC1,inactive,–
NC(=O)c1ccc(N=Nc2c(O)c3ccccc3[nH]c2=O)cc1,inactive,9.46%
COc1cccc(N2C(=NC(=O)CCC3CCCC3)SC3CS(=O)(=O)CC32)c1 (stereo not given),11.6 µM (active),4.89%
O=P(c1ccccc1)(c1ccccc1)C(O)c1ccncc1 (stereo not given),inactive,15.4%

Compound,Potency,cell number change
O=C(CCN1C(=O)/C(=C/c2cccs2)SC1=S)Nc1ccc(C(=O)O)c(O)c1,inactive,-26.8%
CCn1c(SCC(=O)Nc2sc3c(c2C#N)CCC(C(C)(C)C)C3)nnc1-c1ccco1 (stereo not given),inactive,-7.68%
O=C(C1CCN(c2nnc(-n3cccc3)s2)CC1)N1CCCCC1,inactive,–
O=C(CC(=O)NN=C1CCCC1)NCCc1ccccc1,inactive,12%
Cc1c(N)cccc1-c1nc2ccccc2[nH]1,inactive,-2.56%
C=CCOc1ccc(-c2nc3c(c(=O)[nH]c(=O)n3CCC)n2CCCC)cc1,2.91 µM (active),22.5%
Cc1cc(C)c(Cn2c3ccccc3c3cnn(CC(=O)NCc4ccccn4)c(=O)c32)c(C)c1,14.6 µM (active),17.6%
CCCCn1c(-c2ccsc2)nc2c1c(=O)[nH]c(=O)n2CCC,inactive,26%
Cc1ccc(/C=N/NC(=O)c2nnn(-c3nonc3N)c2C)o1,inactive,-13.6%
COc1ccc2c3n(nc2c1)CCN=C3c1ccc(Cl)cc1,inactive,28.7%
O=C(Nc1ccc(N2CCOCC2)cc1)C1CC1,inactive,20.3%
c1ccc(C2CCC(N3CCC(N4CCCCC4)CC3)CC2)cc1 (stereo not given),inactive,-17%
Cc1ccc(CN2CCN(C(=O)c3ccco3)CC2)cc1,inactive,11.8%
Cc1cccc(NC(=O)c2cccc(N3C(=O)C4C5C=CC(C6CC56)C4C3=O)c2)c1 (stereo not given),1.3 µM (active),-23.8%
CCOc1ccccc1OCC(=O)Oc1ccc(C)c(C)c1,inactive,18.7%
O=C(CS(=O)(=O)c1ccccc1)Nc1ncc([N+](=O)[O-])s1,inactive,-6.25%
Cc1ccccc1N1C(=O)C(Oc2ccc(Cl)cc2)C1CNCCCOC(C)C (stereo not given),23.1 µM (active),-13.5%
CN(C)C(CNC(=S)Nc1cccc(Cl)c1)c1cccnc1 (stereo not given),inactive,-7.59%
CCCCOc1ccc(C(=O)N2CCNC(=O)C2CC(=O)OC(C)C)cc1 (stereo not given),inactive,7.09%
COC(=O)c1ccccc1N1CCS(=O)(=O)CC1,16.4 µM (active),-18.8%
O=C(O)COc1ccc(/C=N/NC(=O)c2ccccc2Br)cc1,inactive,-13.2%

Compound,Potency,cell number change
O=C(NCC(=O)N(Cc1cccs1)C(C(=O)NC1CCCC1)c1ccncc1)c1ccco1 (stereo not given),inactive,–
CCc1nn(CCCC(=O)N2CCN(c3cccc(C)c3C)CC2)c(=O)c2cc3occc3n12,inactive,–
CCc1ccc(NC(=O)C2CCN(S(=O)(=O)c3c(C)noc3C)CC2)cc1,inactive,–
CCOc1ccccc1Oc1nc(-c2ccccc2O)nc2ccccc12,inactive,16.3%
Cc1ccc(-n2nc3c(c2NC(=O)C2CCCC2)CS(=O)(=O)C3)cc1,inactive,-12.8%
CCOc1ccc(CNc2ccc(N3CCCC3)cc2)cc1,inactive,–
COc1ccc(NS(=O)(=O)c2cccc(C(=O)NCC(c3ccco3)N3CCCC3)c2)cc1 (stereo not given),inactive,21.4%
CCC1(c2ccc(F)cc2)NC(=O)N(CC(=O)c2cc(C)n(C3CC3)c2C)C1=O (stereo not given),inactive,-20.6%
Cc1ccc(N=Nc2c(O)[nH]c3ccc(F)cc23)cc1,9.2 µM (active),2.25%
CCOc1ccc(OCC(=O)Nc2ccc(S(=O)(=O)Nc3cc(C)nc(C)n3)cc2)cc1,inactive,-4.96%
O=C(CN1CCN(Cc2ccccc2Cl)CC1)N/N=C/C=C\c1ccccc1[N+](=O)[O-],inactive,0.435%
COc1ccc(NC(=O)NC2CCCCCCC2)c(OC)c1,inactive,-0.578%
Cc1nc(C)c(C(=O)NCCC(c2ccccc2)c2ccccc2)o1,inactive,-16.5%
CC1(C)COCN1C(=O)c1ccc(C#N)cc1,inactive,5.63%
Cc1nn(-c2ccc(F)cc2)c(C)c1CN1CCN(CCC(C)C)C(CCO)C1 (stereo not given),inactive,12.5%
Cc1nc2sc3c(c2c(=O)o1)CCCC3,29.1 µM (active),5.3%
Cc1ccccc1CN1C[C@@H]2C[C@@H](c3cnc(N4CCOCC4)s3)N3CCC[C@@]23C1=O,inactive,3.26%
CCCCn1c(N)c(N(CC)C(=O)c2ccc([N+](=O)[O-])c(C)c2)c(=O)[nH]c1=O,inactive,6.41%
COc1ccccc1C(=O)Nc1ccc(C(=O)N2CCCCC2)cc1,inactive,-10.6%
